Drawing on PubChem BioAssay (Tox21), this text covers Potency and outcome for 21 compounds.

Records with an inconclusive call do not appear. Values without a mark were called inactive. Active and inactive are the calls of the source. Unless noted, calls come from the whole dose curve; as a rule, active = well fitted curve in the direction sought with a large enough effect in the repeat runs; inconclusive = weak or mixed curves; inactive = no such curve, though single readings can be large; an effect the other way counts as inactive or inconclusive.

Test [1] can be described thus: qHTS assay to identify small molecule agonists of the vitamin D receptor (VDR) signaling pathway - cell viability counter screen (AID 743224). Note: nearly all actives have a fitted effect of over 50% in size. Note: potency is the fitted concentration of half-maximal effect. The method, boiled down:
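Plated VDR-bla cells (4 h, 37C) received compound, incubated 16 h, then LiveBLAzer substrate 2 h RT; CellTiter-Glo added afterwards, luminescence read at 30 min.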

Test [2] is described as follows: qHTS assay to identify small molecule agonists of the NFkB signaling pathway (AID 1159509; active = well fitted curve in the direction sought with a large enough effect in the signal ratio in the repeat runs, not every such curve was filed as active; the % refers to the signal ratio; note: series mostly up to about 61 µM). The method, boiled down: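 After overnight attachment, reporter cells received test compounds, DMSO or positive controls and were incubated 5 hr at 37 C. FRET substrate was then added for 1.5 hr at room temperature before dual-emission fluorescence reading.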
Test [3] is described as follows: qHTS assay to identify small molecule agonists of the NFkB signaling pathway - cell viability counter screen (AID 1159515; calls by dose curve; note: series mostly up to about 61 µM; nearly all actives have a fitted effect of over 55% in size). The method, boiled down:
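Using the same wells as the NFkB reporter read, ME-180 NFkB-bla cells given compounds for 5 hr were assessed for viability via CellTiter-Glo, with luminescence taken after a 30 min room-temperature incubation.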
For orientation: qHTS replaces the single test concentration by a dilution series.

Test [4] can be described thus: qHTS assay to identify small molecule agonists of the endoplasmic reticulum stress response signaling pathway (AID 1159516; active = well fitted activation curve with a large enough effect in the signal ratio in the repeat runs, not every such curve was filed as active; the % refers to the signal ratio). In short, it runs like this:
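An ESRE-bla HeLa cell assay: compounds were pin-transferred from DMSO onto overnight-plated cells and left 5 hr at 37 C. Substrate was then loaded for 2 hr at room temperature before reading fluorescence at 460 nm and 530 nm.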

Test [5] can be described thus: qHTS assay to identify small molecule agonists of the endoplasmic reticulum stress response signaling pathway - cell viability counter screen (AID 1159517; calls by dose curve;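 note: HeLa cells carrying an ER stress response element beta-lactamase reporter; series mostly up to about 61 µM; nearly all actives have a fitted effect of over 50% in size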). In short, it runs like this:
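Cells, HeLa ESRE-bla; density, 1,500/well; dosing, 5 hr at 37 C, 5% CO2; readout, CellTiter-Glo luminescence after 30 min RT.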

A short description of test [6]: qHTS assay to identify small molecule antagonists of the retinoid-related orphan receptor gamma (ROR-gamma) signaling pathway - cell viability counter screen (AID 1159520). Note: nearly all actives have a fitted effect of over 50% in size. Note: potency is the fitted concentration of half-maximal effect. In short, it runs like this: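 Cytotoxicity was read from cellular ATP (CellTiter-Glo luminescence) after 16 hr at 37 C with 1 uM doxycycline induction. The inducer was added 2 hr after compound transfer to Tet-on ROR gamma CHO cells.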

The nature of test [7]: qHTS assay to identify small molecule agonists of the AP-1 signaling pathway - cell viability counter screen (AID 1159525; calls by dose curve; note: nearly all actives have a fitted effect of over 55% in size). In short, it runs like this:
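Luminescent ATP readout (Cell Titer Glo, 30 min RT), normalised to DMSO and tetra n-octyl ammonium bromide controls. Cells were ME-180 AP-1-bla in 0.5% dialyzed FBS Opti-MEM, with a 5 h, 37 °C compound exposure.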

Test [8] in a line: qHTS assay to identify small molecule agonists of the AP-1 signaling pathway (AID 1159526; calls by dose curve).
Test [9] is described as follows: qHTS assay to identify small molecule agonists of the RXR signaling pathway - cell viability counter screen (AID 1159529).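 Note: HEK 293T cells carrying an RXR-alpha UAS beta-lactamase reporter; series mostly up to about 77 µM; nearly all actives have a fitted effect of over 50% in size.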 In short, it runs like this: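 Steps: seed RXR-alpha-UAS-bla HEK 293T cells in assay medium containing 2% charcoal-stripped FBS; incubate 5 hr; add compounds in DMSO; incubate 16 hr at 37 C; after the bla read, add CellTiter-Glo and read luminescence at 30 min.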

A short description of test [10]: qHTS assay to identify small molecule antagonists of the retinoid acid receptor (RAR) signaling pathway - cell viability counter screen (AID 1159551). Note: nearly all actives have a fitted effect of over 35% in size. In short, it runs like this:
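Retinol-stimulated (1 uM final) C3RL4 cells, compound 6 h, 37 C; readout CellTiter-Glo luminescence (ATP) after 30 min RT incubation.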

Test [11] in a line: qHTS assay to identify small molecule antagonists of the retinoic acid receptor (RAR) signaling pathway (AID 1159552; note: nearly all actives have a fitted effect of over 50% in size; note: potency is the fitted concentration of half-maximal effect). In short, it runs like this:
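Retinol at 1 uM final stimulated RARE-luciferase expression in C3RL4 cells exposed to test compounds for 6 hr at 37 C. Reduced luminescence, read 30 min after detection reagent, indicated pathway antagonism.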

Test [12] in a line: qHTS assay to identify small molecule agonists of the retinoic acid receptor (RAR) signaling pathway (AID 1159553). In short, it runs like this:
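Reporter readout comes from luciferase under RARE control in C3RL4 cells; compound exposure lasts 6 hr at 37 C in 5% CO2, and luminescence is recorded following a 30 min room-temperature incubation with reagent.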

Test [13] is described as follows: qHTS assay to identify small molecule antagonists of the vitamin D receptor (VDR) signaling pathway - cell viability counter screen (AID 743225). Note: nearly all actives have a fitted effect of over 50% in size. In short, it runs like this:
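HEK293T VDR-bla; cpd + 1a,25-(OH)2D3 3 nM final, 16 h 37C/5% CO2; B/G FRET substrate 2 h RT; then CellTiter-Glo 30 min RT, luminescence.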

The target in test [14] is Retinoic acid receptor RXR-alpha (Homo sapiens) (UniProt P19793). Kind of test: qHTS assay to identify small molecule agonists of the RXR signaling pathway (AID 1159527; calls by dose curve; note: nearly all actives have a fitted effect of over 35% in size; note: potency is the fitted concentration of half-maximal effect). In short, it runs like this: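 Cells plated at 2,000/well, rested 5 hr at 37 C, pin-dosed with DMSO compound solutions, incubated 16 hr, then loaded with B/G FRET substrate for 2 hr at RT before dual-emission fluorescence reading.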
Sequence of Retinoic acid receptor RXR-alpha (Homo sapiens) (P19793 whole entry, looked up): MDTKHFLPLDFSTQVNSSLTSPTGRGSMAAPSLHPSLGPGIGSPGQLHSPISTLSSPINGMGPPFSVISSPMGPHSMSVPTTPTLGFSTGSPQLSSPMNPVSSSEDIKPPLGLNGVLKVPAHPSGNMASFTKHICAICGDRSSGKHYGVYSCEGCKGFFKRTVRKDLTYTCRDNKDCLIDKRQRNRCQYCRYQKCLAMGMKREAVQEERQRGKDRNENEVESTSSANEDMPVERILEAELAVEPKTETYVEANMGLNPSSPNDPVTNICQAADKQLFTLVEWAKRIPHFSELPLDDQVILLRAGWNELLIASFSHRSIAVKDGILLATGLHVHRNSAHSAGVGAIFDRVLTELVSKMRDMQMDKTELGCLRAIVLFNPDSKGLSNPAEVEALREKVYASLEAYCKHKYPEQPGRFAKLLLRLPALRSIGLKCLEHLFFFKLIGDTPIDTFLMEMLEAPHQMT

Test [15] is described as follows: qHTS assay to identify small molecule antagonists of the estrogen related receptor (ERR) signaling pathway - cell viability counter screen (AID 1224818).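 Note: series mostly up to about 46 µM; viability measured after 17.5 h of compound exposure.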 The method, boiled down:
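After a 6 h pre-incubation, ERR cells were dosed by pin tool with compounds, positive/negative controls or DMSO alone. Following 17.5 h at 37 C and 30 min with CellTiter-Fluor, fluorescence was recorded.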

The nature of test [16]: qHTS assay to identify small molecule antagonists of the estrogen related receptor signaling pathway with the pleiotropic PPARgamma coactivator (PGC) cell viability counter screen (AID 1224822;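 note: series mostly up to about 46 µM; viability read after 17.5 h compound exposure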). In short, it runs like this:
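PGC/ERR cells were plated at 2,000 per well and allowed 6 h to settle before compound addition. Following 17.5 h at 37 C, CellTiter-Fluor reagent was added and fluorescence was read 30 min later.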

Consider `CCC(C)(C)C1CCC(O)CC1` (configuration not stated), for which the Potency result in [1], in [6], in test [9], in [10], in test [11] and in [12] was “inactive” each time. In addition, the compound was called inactive in test [2], in [3], in test [4], in test [5], in test [7] and in test [8].
Regarding `O=C1OCCN1/N=C/c1ccc([N+](=O)[O-])o1`, the Potency result in test [1], in test [13], in [6], in test [14], in [9] and in [10] was “inactive” in each case. Moreover, the call in test [2], in test [3], in [4], in [5], in test [7] and in test [8] was inactive.
As for `CCOc1cc(N)c(Cl)cc1C(=O)NCC1CN(Cc2ccc(F)cc2)CCO1` (configuration not stated), the Potency entry in [1], in test [13], in test [6], in [14], in test [9] and in test [11] was “inactive” throughout. Also, the Potency entry in [12] was “inactive”. The compound was classed as inactive in test [2], in [3], in test [4], in test [5], in test [7] and in test [8].
For the compound `CCCCOC(=O)CCS`, the Potency entry in [1], in [13], in test [6], in [14], in test [9] and in test [10] was “inactive” in each case. In addition, the Potency entry in test [12] is “inactive”. The call in test [2], in [3], in test [4], in [5], in test [7] and in [8] was inactive.
As to `CN1CCCN=C1/C=C/c1cccs1`, the Potency result in test [1], in test [13], in test [6], in [14], in test [9] and in test [10] was “inactive” throughout. In addition, the Potency result in [12] is “inactive”. For the same compound, the compound was classed as inactive in [2], in test [3], in [4], in [5], in [7] and in test [8].
For the compound `CCCOC(=O)c1ccc(N)cc1`, the Potency result in test [1], in [6], in test [14], in test [9], in test [10] and in test [11] was “inactive” throughout. The outcome in [2], in test [3], in test [4], in test [5], in [7] and in [8] was inactive.
For the compound `CO[Si](C)(OC)OC`, the Potency result in [1], in test [13], in test [6], in test [14] and in test [9] was “inactive” each time. Moreover, the outcome in [2], in test [3], in test [4], in test [5], in test [7] and in test [8] was inactive.
Take `C[C@@H]1C[C@H]2[C@@H]3CCC4=CC(=O)C=C[C@]4(C)[C@@]3(F)[C@@H](O)C[C@]2(C)[C@@]1(O)C(=O)CO`: the result in test [2], in [3], in test [4], in [5], in test [7] and in [8] was inactive. Further, the Potency result in test [6], in [9] and in test [10] was “inactive” throughout.
Regarding `CC(C)(O)c1ccccc1CC[C@@H](SCC1(CC(=O)O)CC1)c1cccc(/C=C/c2ccc3ccc(Cl)cc3n2)c1`, the Potency result in test [1], in test [13], in test [6], in test [14] and in test [9] was “inactive” each time. For the same compound, the compound was called inactive in test [2], in test [3], in test [4], in [5], in [7] and in test [8].
In the case of `CC(C)C(=O)O`, the Potency result in test [1], in test [13], in test [6], in [14], in test [9] and in test [10] was “inactive” each time. Also, the Potency entry in test [11] is “inactive”. In addition, the result in [2], in test [3], in test [4], in test [5], in test [7] and in test [8] was inactive.
Turning to `CNC(=S)NC`, the Potency result in test [1], in test [6], in test [10] and in test [11] was “inactive” throughout. Further, the compound was called inactive in test [2], in [3], in test [4], in test [5], in test [7] and in test [8]. In addition, the Potency in test [14] is 38.9 µM (active).
As to `Nc1nccs1`, the Potency result in test [1], in test [13], in test [6], in [14] and in test [10] was “inactive” throughout. Besides, the result in test [2], in test [3], in test [4], in test [5], in test [7] and in test [8] was inactive.
On to `CCC(Cc1ccccc1)(C(=O)c1ccc(N2CCOCC2)cc1)N(C)C` (configuration not stated), for which the compound was classed as inactive in [2], in test [3], in [4], in [5], in test [7] and in [8]. Moreover, the Potency result in test [6], in [9] and in test [10] was “inactive” each time.
`Cc1ccccc1N1C(=O)c2cc(S(N)(=O)=O)c(Cl)cc2NC1C` (configuration not stated): the Potency entry in test [1], in test [13], in [6], in test [14], in test [9] and in [10] was “inactive” each time. Further, the compound was classed as inactive in test [2], in [3], in test [4], in test [5], in [7] and in [8]. In addition, the result in test [15] and in test [16] was inactive.
As to `COC(OC)(C(=O)c1ccccc1)c1ccccc1`, the Potency result in test [1], in test [13], in [6], in test [14], in [9] and in [10] was “inactive” each time. The Potency entry in test [11] was “inactive”. The outcome in test [2], in test [3], in test [4], in test [5], in [7] and in test [8] was inactive.
Turning to `CC(N)CN` (configuration not stated), the Potency result in test [1], in [13], in [6], in test [14], in test [9] and in [10] was “inactive” throughout. The call in test [2], in [3], in test [4], in test [5], in test [7] and in [8] was inactive.
For `CCCCN(CCCC)CCCOC(=O)c1ccc(N)cc1`, the Potency entry in test [1], in [13], in test [6], in test [14], in test [10] and in test [11] was “inactive” each time. The Potency entry in test [12] is “inactive”. The compound was called inactive in [2], in test [3], in test [4], in test [5], in [7] and in test [8].
With `CCCCCCCCCOC(C)=O`, the Potency entry in test [1], in [13], in test [6], in [14], in test [9] and in test [10] was “inactive” each time. Further, the result in test [2], in test [3], in [4], in test [5], in test [7] and in test [8] was inactive.
Consider `CCCCCCCCCCCC(=O)[O][Sn]([CH2]CCC)([CH2]CCC)[O]C(=O)CCCCCCCCCCC`, for which the Potency is 23.7 µM (active) in test [1], 13.3 µM (active) in test [6] and 29.8 µM (active) in test [11]. Further, the Potency result in test [13], in [9], in test [10] and in [12] was “inactive” each time. Besides, the outcome in test [2], in test [3], in test [4], in test [5], in [7] and in test [8] was inactive.
As for `CC(C)(C)C(=O)C(Oc1ccc(Cl)cc1)n1ccnc1` (configuration not stated), the Potency entry in [1], in test [13], in test [6], in [9], in test [10] and in test [11] was “inactive” each time. For the same compound, the call in [2], in test [3], in test [4], in test [5], in test [7] and in test [8] was inactive.
Consider `Cc1ccc(/C=N/n2c(-c3ccccc3)csc2=S)cc1`, for which the Potency result in test [1], in test [13], in test [6], in test [9], in [10] and in test [11] was “inactive” throughout. Besides, the Potency result in test [12] was “inactive”. The call in [2], in [3], in test [4], in [5], in test [7] and in [8] was inactive.
